According to the supplement of paper PMC10849652:
Targets with a hit are over-represented here; the source holds about 7,900 in all. About 0.6% of all pairs of compound and target were hits.

Columns and labels:
Assay in all cases: log2 fold change, soluble protein after heating vs DMSO (PISA); higher = thermal stabilisation; K562 cells, 10 uM, 30 min; active = over 0.2 and 3.5 SD of the protein, either way, in both replicates (recomputed)
IRAK-1-4 Inhibitor I = compound: C1COCCN1CCN2C3=CC=CC=C3N=C2NC(=O)C4=CC(=CC=C4)[N+](=O)[O-] [IRAK-1-4 Inhibitor I]
How it was run: (§1)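 K562 cells at 2×10^6 cells/mL were treated for 30 min with 10 μM compound, and aliquots were heated for 3 min over 48°C-58°C before pooling. Extraction used PBS with 0.5% NP-40 at 4°C, and soluble protein was the supernatant after 21,000xg for 90 min, measured by TMTpro 16plex LC-MS/MS with channel sums equalised. Thermal stability values, relative to control samples and from duplicates, are log2 fold changes.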

[1] = compound: CC(=O)c1cnc2ccc(-c3cc(Cl)c(O)c(Cl)c3)nc2c1N[C@H]1CC[C@H](CN(C)C)CC1
How it was run: as §1

ralimetinib = compound: CC(C)(C)Cn1c(N)nc2ccc(-c3[nH]c(C(C)(C)C)nc3-c3ccc(F)cc3)nc21 [ralimetinib]
How it was run: as §1

[2] = compound: CC(C)(O)CC(=O)NCCn1ccc2ncnc(Nc3ccc(Oc4cccc(C(F)(F)F)c4)c(Cl)c3)c21
How it was run: as §1

[3] = compound: CC(C)C[C@@H](C=O)NC(=O)[C@H](CC(C)C)NC(=O)[C@H](CC(C)C)NC(=O)OCc1ccccc1
How it was run: as §1

pinometostat = compound: CC(C)N(C[C@H]1O[C@@H](n2cnc3c(N)ncnc32)[C@H](O)[C@@H]1O)[C@H]1C[C@@H](CCc2nc3cc(C(C)(C)C)ccc3[nH]2)C1 [pinometostat]
How it was run: as §1

[4] = compound: CC1=C(C(CC(=O)N1)C2=CC=C(C=C2)C(F)(F)F)C(=O)NC3=C(C=C4C(=C3)C=NN4)F
How it was run: as §1

[5] = compound: CC1=C(C2=C(C=C1)C(=O)C3=CC=CC=C3N2CCCN)C
How it was run: as §1

[6] = compound: CC(C)C1=C2N=C(C=C(N2N=C1)NCC3=CC=CC=C3)NCCCCCCN
How it was run: as §1

ibrutinib = compound: C=CC(=O)N1CCC[C@@H](n2nc(-c3ccc(Oc4ccccc4)cc3)c3c(N)ncnc32)C1 [ibrutinib]
How it was run: as §1

Measured: log2 fold change

CASP9 (UniProt P55211)
inactive: IRAK-1-4 Inhibitor I 0.03 | [1] -0.096 | ralimetinib 0.008 | [2] -0.043 | [3] 0.053 | pinometostat 0.03 | [4] -0.071 | [5] -0.206

CDCA2 (UniProt Q69YH5)
inactive: IRAK-1-4 Inhibitor I 0.023 | [1] 0.011 | ralimetinib 0.081 | [2] -0.138 | [6] -0.009 | [3] 0.188 | pinometostat -0.008 | [4] -0.018 | [5] -0.003

C19orf54 (UniProt Q5BKX5)
Sequence of UniProt Q5BKX5 (Q5BKX5 whole entry, looked up): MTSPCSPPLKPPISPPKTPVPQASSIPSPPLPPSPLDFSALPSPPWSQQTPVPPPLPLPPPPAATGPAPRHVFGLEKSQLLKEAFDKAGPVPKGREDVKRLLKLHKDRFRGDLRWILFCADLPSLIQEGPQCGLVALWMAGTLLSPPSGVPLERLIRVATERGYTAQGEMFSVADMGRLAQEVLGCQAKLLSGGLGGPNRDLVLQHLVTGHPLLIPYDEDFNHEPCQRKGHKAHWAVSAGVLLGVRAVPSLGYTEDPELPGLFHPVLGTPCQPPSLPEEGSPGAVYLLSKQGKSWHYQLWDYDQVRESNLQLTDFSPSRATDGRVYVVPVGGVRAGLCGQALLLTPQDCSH
inactive: IRAK-1-4 Inhibitor I 0.008 | [1] 0.045 | ralimetinib 0.019 | [2] -0.003 | [6] -0.022 | [3] 0.08 | pinometostat -0.016 | [5] -0.054

CLUH (UniProt O75153)
Sequence of UniProt O75153 (O75153 whole entry, looked up): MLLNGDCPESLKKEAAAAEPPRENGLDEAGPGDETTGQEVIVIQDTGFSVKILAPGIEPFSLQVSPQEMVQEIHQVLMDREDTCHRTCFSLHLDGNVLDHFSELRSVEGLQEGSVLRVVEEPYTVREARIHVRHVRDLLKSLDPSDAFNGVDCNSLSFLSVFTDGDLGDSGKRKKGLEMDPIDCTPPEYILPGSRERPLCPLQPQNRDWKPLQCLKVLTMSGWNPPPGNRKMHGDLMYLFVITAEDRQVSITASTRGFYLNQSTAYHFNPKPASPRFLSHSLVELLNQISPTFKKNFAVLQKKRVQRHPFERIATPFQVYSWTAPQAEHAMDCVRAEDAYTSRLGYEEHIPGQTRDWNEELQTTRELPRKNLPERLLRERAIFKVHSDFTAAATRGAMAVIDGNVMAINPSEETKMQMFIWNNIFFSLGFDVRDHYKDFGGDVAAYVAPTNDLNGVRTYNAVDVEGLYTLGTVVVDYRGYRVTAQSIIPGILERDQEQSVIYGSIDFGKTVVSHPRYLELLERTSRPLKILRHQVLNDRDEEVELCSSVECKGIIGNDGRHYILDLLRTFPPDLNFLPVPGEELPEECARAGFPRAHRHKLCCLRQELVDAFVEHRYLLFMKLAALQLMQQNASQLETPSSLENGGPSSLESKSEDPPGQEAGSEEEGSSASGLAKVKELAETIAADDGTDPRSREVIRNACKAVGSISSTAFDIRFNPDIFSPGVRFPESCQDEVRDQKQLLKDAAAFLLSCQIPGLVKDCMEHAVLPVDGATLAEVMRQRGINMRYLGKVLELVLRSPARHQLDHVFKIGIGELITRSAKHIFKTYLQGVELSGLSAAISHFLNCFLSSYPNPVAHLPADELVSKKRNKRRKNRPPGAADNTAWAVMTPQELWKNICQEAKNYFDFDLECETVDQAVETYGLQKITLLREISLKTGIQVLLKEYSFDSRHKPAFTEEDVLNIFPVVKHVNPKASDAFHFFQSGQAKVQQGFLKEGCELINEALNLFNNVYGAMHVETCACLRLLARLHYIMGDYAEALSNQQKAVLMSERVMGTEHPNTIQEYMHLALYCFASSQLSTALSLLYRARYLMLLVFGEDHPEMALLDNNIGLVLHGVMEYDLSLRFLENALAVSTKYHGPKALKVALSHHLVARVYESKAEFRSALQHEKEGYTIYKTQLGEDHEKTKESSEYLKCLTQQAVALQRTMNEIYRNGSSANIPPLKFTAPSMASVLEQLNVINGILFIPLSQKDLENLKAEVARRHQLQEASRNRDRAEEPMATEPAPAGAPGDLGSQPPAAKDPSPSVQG
active: [1] 0.467
inactive: IRAK-1-4 Inhibitor I 0.107 | ralimetinib 0.028 | [2] -0.048 | [6] -0.179 | [3] -0.009 | pinometostat 0.045 | [4] -0.094 | [5] 0.095

COG2 (UniProt Q14746)
inactive: IRAK-1-4 Inhibitor I -0.232 | [1] -0.042 | ralimetinib 0.099 | [2] -0.317 | [6] -0.009 | [3] 0.18 | pinometostat -0.043 | [4] 0.132 | [5] -0.108

CLUH, A0A494C0R8
active: [1] 0.508
inactive: IRAK-1-4 Inhibitor I -0.016 | ralimetinib -0.125 | [2] -0.231 | [6] -0.257 | [3] 0.199 | pinometostat -0.044 | [4] -0.058 | [5] 0.046

CDK8 (UniProt P49336)
inactive: IRAK-1-4 Inhibitor I 0.006 | ibrutinib -0.011 | ralimetinib -0.174 | [2] -0.15 | [6] -0.067 | [3] 0.096 | pinometostat -0.057 | [5] -0.005
active: [1] 0.487

CCM2 isoform 2 (UniProt Q9BSQ5)
inactive: IRAK-1-4 Inhibitor I 0.027 | ibrutinib -0.004 | ralimetinib 0.04 | [2] 0.027 | [6] -0.085 | [3] 0.009 | pinometostat 0.056 | [5] -0.013

CAV2 (UniProt P51636)
inactive: IRAK-1-4 Inhibitor I -0.165 | ibrutinib 0.105 | [1] 0.025 | [6] -0.073 | pinometostat 0.178 | [4] 0.028 | [5] 0.005

CIR1 (UniProt Q86X95)
inactive: IRAK-1-4 Inhibitor I -0.023 | ibrutinib 0.121 | [1] -0.05 | ralimetinib 0.083 | [2] 0.128 | [6] 0.198 | [3] 0.175 | pinometostat 0.169 | [5] 0.022

COMMD1 (UniProt Q8N668)
Sequence of UniProt Q8N668 (Q8N668 whole entry, looked up): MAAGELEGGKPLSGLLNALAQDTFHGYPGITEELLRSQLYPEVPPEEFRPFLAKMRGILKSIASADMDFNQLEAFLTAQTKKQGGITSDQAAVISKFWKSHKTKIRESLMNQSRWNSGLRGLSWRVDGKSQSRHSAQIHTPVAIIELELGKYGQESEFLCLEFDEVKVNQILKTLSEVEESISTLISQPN
inactive: IRAK-1-4 Inhibitor I -0.033 | ibrutinib -0.083 | ralimetinib 0.036 | [2] 0.06 | [6] -0.177 | [3] 0.19 | pinometostat 0.046 | [4] 0.027 | [5] 0.006

CARD9 (UniProt Q9H257)
inactive: IRAK-1-4 Inhibitor I -0.181 | [1] -0.255 | ralimetinib 0.15 | [6] 0.071 | [3] 0.178 | pinometostat 0.202

CMTM3 (UniProt Q96MX0)
Sequence of UniProt Q96MX0 (Q96MX0 whole entry, looked up): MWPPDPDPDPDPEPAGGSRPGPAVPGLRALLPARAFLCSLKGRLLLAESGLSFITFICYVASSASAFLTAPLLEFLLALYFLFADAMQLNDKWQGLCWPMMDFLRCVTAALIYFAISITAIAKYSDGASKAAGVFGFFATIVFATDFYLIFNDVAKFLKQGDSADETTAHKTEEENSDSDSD
inactive: IRAK-1-4 Inhibitor I 0.021 | ibrutinib 0.014 | [1] 0.003 | [2] -0.108 | [6] 0.068 | pinometostat 0 | [4] 0.12 | [5] -0.062

C15orf41 (UniProt Q9Y2V0)
Sequence of UniProt Q9Y2V0 (Q9Y2V0 whole entry, looked up): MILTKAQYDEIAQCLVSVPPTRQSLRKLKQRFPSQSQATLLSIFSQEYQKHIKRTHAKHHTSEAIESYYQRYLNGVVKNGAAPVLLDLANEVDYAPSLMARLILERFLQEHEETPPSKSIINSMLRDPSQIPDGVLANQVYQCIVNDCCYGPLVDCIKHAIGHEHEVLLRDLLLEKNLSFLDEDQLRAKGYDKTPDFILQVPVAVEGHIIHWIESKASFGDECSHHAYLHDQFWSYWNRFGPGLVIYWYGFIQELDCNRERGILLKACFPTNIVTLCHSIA
inactive: IRAK-1-4 Inhibitor I 0.105 | [1] 0.062 | ralimetinib 0.004 | [2] -0.103 | [6] -0.17 | [3] 0.11 | pinometostat 0.027 | [5] -0.117

CENPE (UniProt Q02224)
inactive: IRAK-1-4 Inhibitor I 0.046 | ibrutinib -0.184 | [1] 0.431 | ralimetinib 0.119 | [6] 0.211 | [3] 0.11 | pinometostat -0.002 | [5] 0.101

CLCN3 (UniProt P51790)
inactive: IRAK-1-4 Inhibitor I 0.014 | [1] -0.062 | ralimetinib -0.076 | [2] 0.015 | [6] -0.05 | [3] -0.039 | pinometostat -0.031 | [4] -0.045 | [5] -0.053

CNOT4 isoform 9 (UniProt O95628)
Sequence of UniProt O95628 (O95628 whole entry, looked up): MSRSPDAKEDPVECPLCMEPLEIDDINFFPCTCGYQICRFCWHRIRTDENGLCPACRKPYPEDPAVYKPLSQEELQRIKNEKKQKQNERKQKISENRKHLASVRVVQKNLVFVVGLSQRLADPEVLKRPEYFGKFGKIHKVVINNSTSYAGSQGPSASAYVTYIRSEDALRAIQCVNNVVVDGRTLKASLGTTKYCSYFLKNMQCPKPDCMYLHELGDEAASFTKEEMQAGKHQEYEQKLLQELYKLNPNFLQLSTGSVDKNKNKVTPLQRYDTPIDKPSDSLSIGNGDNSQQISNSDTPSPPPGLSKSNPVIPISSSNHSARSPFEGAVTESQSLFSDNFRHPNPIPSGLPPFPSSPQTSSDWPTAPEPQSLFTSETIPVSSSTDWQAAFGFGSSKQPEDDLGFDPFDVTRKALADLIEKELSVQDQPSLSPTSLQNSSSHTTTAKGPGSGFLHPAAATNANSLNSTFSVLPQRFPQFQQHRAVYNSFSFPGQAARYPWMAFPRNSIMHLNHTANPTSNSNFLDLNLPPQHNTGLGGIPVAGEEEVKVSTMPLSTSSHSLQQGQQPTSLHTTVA
inactive: IRAK-1-4 Inhibitor I 0.09 | ibrutinib 0.089 | [1] 0.189 | ralimetinib 0.128 | [6] -0.068 | [3] 0.015 | pinometostat -0.028 | [4] -0.024 | [5] 0.202

CRTC1 isoform 2 (UniProt Q6UUV9)
inactive: IRAK-1-4 Inhibitor I 0.026 | ibrutinib -0.061 | [1] -0.023 | ralimetinib 0.025 | [2] -0.042 | [6] 0.112 | [3] -0.041 | pinometostat -0.024 | [5] 0.072

CASP10 isoform 4 (UniProt Q92851)
inactive: IRAK-1-4 Inhibitor I -0.132 | ibrutinib -0.083 | [1] 0.083 | ralimetinib 0.095 | [2] -0.13 | [3] -0.015 | pinometostat 0.047 | [4] 0.021 | [5] 0.262

CEP128 (UniProt Q6ZU80)
inactive: IRAK-1-4 Inhibitor I -0.149 | ibrutinib -0.055 | [1] -0.022 | pinometostat 0.012 | [5] 0.1

COX17 (UniProt Q14061)
Sequence of UniProt Q14061 (Q14061 whole entry, looked up): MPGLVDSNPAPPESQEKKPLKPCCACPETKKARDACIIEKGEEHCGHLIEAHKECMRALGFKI
inactive: IRAK-1-4 Inhibitor I -0.14 | [1] -0.052 | ralimetinib 0.41 | [2] -0.158 | [6] 0.019 | [3] -0.196 | pinometostat -0.014 | [4] 0.241 | [5] 0.086

CLPX (UniProt O76031)
Sequence of UniProt O76031 (O76031 whole entry, looked up): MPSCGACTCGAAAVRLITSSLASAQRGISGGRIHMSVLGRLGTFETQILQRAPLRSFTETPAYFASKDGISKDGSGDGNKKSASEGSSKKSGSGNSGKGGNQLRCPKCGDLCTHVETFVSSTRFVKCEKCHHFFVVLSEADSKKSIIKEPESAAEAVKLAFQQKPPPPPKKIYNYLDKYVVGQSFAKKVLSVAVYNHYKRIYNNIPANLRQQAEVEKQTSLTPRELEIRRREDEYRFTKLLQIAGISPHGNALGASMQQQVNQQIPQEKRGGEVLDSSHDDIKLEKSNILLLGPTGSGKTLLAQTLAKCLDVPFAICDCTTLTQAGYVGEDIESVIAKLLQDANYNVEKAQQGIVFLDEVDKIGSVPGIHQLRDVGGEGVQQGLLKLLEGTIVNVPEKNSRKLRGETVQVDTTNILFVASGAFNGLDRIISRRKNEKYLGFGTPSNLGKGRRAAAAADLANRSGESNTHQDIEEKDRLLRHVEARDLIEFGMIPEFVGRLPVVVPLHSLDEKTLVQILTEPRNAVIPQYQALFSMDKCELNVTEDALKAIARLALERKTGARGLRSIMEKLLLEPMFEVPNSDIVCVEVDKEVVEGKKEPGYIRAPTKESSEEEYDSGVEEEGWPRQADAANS
inactive: IRAK-1-4 Inhibitor I 0.002 | [1] 0.006 | ralimetinib -0.03 | [2] -0.02 | [6] 0.048 | [3] -0.055 | pinometostat -0.026 | [4] 0.004 | [5] 0.012

CLASP2 isoform 3 (UniProt O75122)
inactive: IRAK-1-4 Inhibitor I -0.047 | ralimetinib 0.009 | [2] -0.056 | [6] -0.036 | [3] 0.046 | pinometostat 0.018 | [4] 0.023 | [5] 0.046
active: [1] -0.297

CLPP (UniProt Q16740)
inactive: IRAK-1-4 Inhibitor I -0.023 | [1] 0.022 | ralimetinib -0.012 | [2] 0.017 | [6] 0.097 | [3] -0.008 | pinometostat -0.094 | [4] -0.011 | [5] 0.079

CLCN3 isoform 2 (UniProt P51790)
inactive: IRAK-1-4 Inhibitor I 0.005 | [1] -0.008 | ralimetinib 0.026 | [2] -0.043 | [6] -0.049 | [3] -0.066 | pinometostat -0.043 | [4] -0.012 | [5] 0.051

CLTB (UniProt P09497)
Sequence of UniProt P09497 (P09497 whole entry, looked up): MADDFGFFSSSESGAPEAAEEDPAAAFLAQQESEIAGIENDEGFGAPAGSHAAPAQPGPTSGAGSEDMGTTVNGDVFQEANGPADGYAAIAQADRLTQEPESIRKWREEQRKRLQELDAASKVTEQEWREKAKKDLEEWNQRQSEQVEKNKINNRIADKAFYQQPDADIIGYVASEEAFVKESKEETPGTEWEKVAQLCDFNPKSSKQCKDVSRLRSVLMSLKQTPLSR
inactive: IRAK-1-4 Inhibitor I 0.053 | [1] 0.089 | ralimetinib 0.061 | [2] -0.021 | [6] 0.024 | [3] -0.067 | pinometostat -0.07 | [4] 0 | [5] -0.007

CCDC57 (UniProt Q2TAC2)
inactive: IRAK-1-4 Inhibitor I 0.067 | ibrutinib -0.021 | ralimetinib 0.005 | [2] -0.007 | [6] 0.041 | [3] 0.05 | pinometostat -0.04 | [4] 0.042 | [5] 0.012

COPS3 isoform 2 (UniProt Q9UNS2)
inactive: IRAK-1-4 Inhibitor I 0.098 | ibrutinib -0.015 | [1] -0.191 | ralimetinib -0.214 | [2] -0.097 | [3] 0.258 | pinometostat 0.071 | [4] 0.046 | [5] 0.053

CEBPZOS (UniProt A8MTT3)
Sequence of UniProt A8MTT3 (A8MTT3 whole entry, looked up): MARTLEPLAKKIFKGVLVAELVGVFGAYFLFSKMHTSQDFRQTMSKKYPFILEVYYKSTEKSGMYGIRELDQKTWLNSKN
inactive: IRAK-1-4 Inhibitor I -0.034 | ibrutinib -0.095 | [1] 0.003 | ralimetinib -0.076 | [6] 0.018 | [3] -0.059 | pinometostat -0.026 | [4] 0.02 | [5] 0

CCDC167 (UniProt Q9P0B6)
Sequence of UniProt Q9P0B6 (Q9P0B6 whole entry, looked up): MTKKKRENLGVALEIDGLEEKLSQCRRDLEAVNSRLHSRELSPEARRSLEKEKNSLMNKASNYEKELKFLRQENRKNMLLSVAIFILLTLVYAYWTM
inactive: IRAK-1-4 Inhibitor I -0.056 | ibrutinib 0.013 | ralimetinib -0.028 | [2] 0.163 | [6] -0.258 | [3] 0.061 | pinometostat 0.052 | [4] 0.034 | [5] 0.021

CA1 (UniProt E5RIF9)
inactive: ibrutinib 0.161 | [2] -0.052 | [5] -0.02

CLPTM1L (UniProt G5E9Z2)
inactive: [1] -0.03 | [2] -0.556 | [4] 0.106 | [5] -0.201

CLN3 (UniProt Q13286)
active: [6] -0.532
inactive: IRAK-1-4 Inhibitor I 0.106 | ralimetinib -0.05 | [2] -0.011 | [3] -0.043 | pinometostat -0.113 | [4] 0.054 | [5] -0.147

CLINT1 isoform 3 (UniProt Q14677)
inactive: [1] 0.135 | ralimetinib 0.139 | [2] 0.102 | [6] 0.103 | [3] 0.04 | pinometostat 0.047 | [4] -0.002 | [5] 0.022

CNRIP1 (UniProt Q96F85)
inactive: ralimetinib -0.051 | [2] -0.255 | [6] 0.034 | [3] 0.116 | [4] 0.165

CLCN5 isoform 2 (UniProt P51795)
Sequence of UniProt P51795 (P51795 whole entry, looked up): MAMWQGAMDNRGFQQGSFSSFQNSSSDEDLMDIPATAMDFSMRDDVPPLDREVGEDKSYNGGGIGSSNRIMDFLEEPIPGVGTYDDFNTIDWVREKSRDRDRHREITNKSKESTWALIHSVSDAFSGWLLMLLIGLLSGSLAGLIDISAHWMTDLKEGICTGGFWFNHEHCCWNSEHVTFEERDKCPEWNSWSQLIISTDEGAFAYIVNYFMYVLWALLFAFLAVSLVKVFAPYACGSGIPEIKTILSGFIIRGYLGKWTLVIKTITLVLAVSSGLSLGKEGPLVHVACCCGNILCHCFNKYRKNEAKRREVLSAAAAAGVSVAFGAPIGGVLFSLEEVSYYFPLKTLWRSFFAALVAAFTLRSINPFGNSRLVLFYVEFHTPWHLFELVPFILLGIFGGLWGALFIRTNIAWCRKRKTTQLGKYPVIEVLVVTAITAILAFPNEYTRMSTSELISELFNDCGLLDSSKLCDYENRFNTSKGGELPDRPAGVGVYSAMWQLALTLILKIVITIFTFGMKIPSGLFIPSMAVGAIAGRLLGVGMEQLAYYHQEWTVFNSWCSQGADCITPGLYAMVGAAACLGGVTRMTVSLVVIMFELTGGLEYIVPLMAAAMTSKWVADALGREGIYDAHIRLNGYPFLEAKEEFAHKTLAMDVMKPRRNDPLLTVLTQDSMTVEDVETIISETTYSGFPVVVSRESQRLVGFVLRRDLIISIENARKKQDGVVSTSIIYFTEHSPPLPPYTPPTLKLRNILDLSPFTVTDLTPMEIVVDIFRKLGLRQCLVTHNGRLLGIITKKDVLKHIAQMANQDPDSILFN
inactive: IRAK-1-4 Inhibitor I -0.019 | ralimetinib -0.154 | [6] -0.29 | [3] -0.004 | pinometostat 0.061 | [4] 0.021 | [5] 0.009

CPNE5 (UniProt Q9HCH3)
inactive: [6] -0.209 | [5] -0.225
